Compound activity deposited in PubChem by University of Kansas High Throughput Screening Laboratory.
mHTT CaM bind: mutant huntingtin-calmodulin interaction inhibitors – biochemical, AlphaScreen, primary screen. P42858. AlphaScreen His-mHTT/GST-CaM binding, luminescence. inhibition, % at 15 µM. actives 3.6% (n = 190,000). AID 1671202, 2021
Pf apPOL block: Pf-apPOL inhibitors, biochemical, fluorescence; Recombinant Pf-apPOL, molecular beacon fluorescence, 1.5 h; inhibition, % at 10 µM; actives 0.25% (n = 210,000); AID 1794808, 2022
Numbers stand for hits; . = inactive; / = no result shown. The sample as a whole holds a higher share of hits than the screen did. No stated cut-off is given here; in the data, active means inhibition above about 50%; inactive means the rest.

SMILES | mHTT CaM bind | Pf apPOL block
COc1ccc(NC(=O)C[C@H]2C(=O)N(c3ccccc3)C[C@@H]2Cc2ccccc2)cc1 | . | .
Cc1ccc(C2=NNC3(S2)C(=O)Nc2ccc(C)cc23)cc1 (configuration not stated) | 100.0 | .
Cc1ccc2c(c1C)NC(c1ccc([N+](=O)[O-])cc1)C1CC=CC21 (configuration not stated) | 62.0 | .
Cc1ncsc1CN1CCCCC1c1nncn1CC1CC1 (configuration not stated) | . | .
CC1(C)CC(=O)C2=C(C1)c1c(ccc3ncccc13)NC2c1ccc(Br)cc1 (configuration not stated) | . | .
O=C(COc1ccccc1N1C(=O)C2C3CCC(C3)C2C1=O)c1ccc(F)cc1 (configuration not stated) | . | .
Cc1cccc(N2CCN(C(=O)c3ccc(SCc4cccnc4)c([N+](=O)[O-])c3)CC2C)c1 (configuration not stated) | 98.0 | .
CCOc1ccccc1NC(=O)C1CCN(c2cncnc2N2CCOCC2)CC1 | . | .
Cc1ccc(NC(=O)N2CCc3cn(C)c4cccc(c34)C2)cc1Cl | . | .
COCC(=O)NC(c1ccccc1)c1cc(Cl)c2cccnc2c1O (configuration not stated) | 100.0 | .
O=C(c1ccccc1)N1CCCC2(CC(c3cccnc3)=CO2)C1 (configuration not stated) | 97 | .
COc1ccc(OC)c(C=C2Oc3c(ccc4c3CN(CCN3CCOCC3)CO4)C2=O)c1 | 54 | .
O=C(Nc1nc(NC(=O)c2ccccc2)n(-c2ccccc2)n1)c1ccccc1 | 89 | .
CCOc1ccc(C(=O)N2CC3CC(NC(=O)c4cccs4)C2C3)cc1 (configuration not stated) | . | .
CCCNc1cc(N2CCCC(CCC(=O)NCc3ccc(F)cc3)C2)ncn1 (configuration not stated) | . | .
Cn1c(SCC(=O)NC2CCCCC2)nc2sc3c(c2c1=O)CCCC3 | . | .
Cc1ccc(C(=O)N2CCN(C(=O)c3ccccc3)C2c2ccc(N(C)C)cc2)cc1 (configuration not stated) | . | .
COc1cc(C(CCN2CCCC2)c2c(OC)cc(OC)c3ccc(=O)oc23)cc(OC)c1OC (configuration not stated) | . | .
CCCCC[C@H]1CN(CCCC)C(=O)[C@@H]1CC(=O)NCc1ccc(OC)cc1 | . | .
CC(=O)N1CCN(c2nc3c(s2)CC(C(=O)Nc2cccc(F)c2C)CC3)CC1 (configuration not stated) | . | .
Nc1ccc(C(=O)Nc2ccc(-c3nc4ccccc4[nH]3)cc2)cc1 | . | .
COc1ccc(-n2c(C)cc(/C=C/[N+](=O)[O-])c2C)cc1Cl | 75.0 | .
CCN1c2cc(Cl)ccc2C(=O)NC12CCN(C(=O)NCc1ccc(C)cc1)CC2 | . | .
O=C1NN(c2ccccc2)C(=O)/C1=C/c1cccc(OCCOc2ccc([N+](=O)[O-])cc2)c1 | . | .
COc1ccc(NC(=O)CSc2nc3ccccc3o2)c([N+](=O)[O-])c1 | . | .
SMILES | mHTT CaM bind | Pf apPOL block
O=C(NCc1cccnc1)C1CC(=O)N(C2CCCCCCC2)C1 (configuration not stated) | . | .
Cc1ccc(C)c(NC(=O)Cn2c(=O)n(-c3ccc(F)cc3)c3ncccc32)c1 | . | .
COc1ccc(C(=O)COc2ccc3c(c2)OC(=Cc2ccc(OC)c(OC)c2)C3=O)cc1 | . | .
COc1ccccc1NC(=O)N1CCN(C)c2ccccc21 | 60.7 | .
CCCC(=O)NC(c1ccc(OC)cc1)c1cc(Cl)c2cccnc2c1O (configuration not stated) | . | .
CCOc1cc(/C=C2\SC(=N)N(c3ccc(F)cc3)C2=O)cc(Cl)c1O | . | .
COc1ccc(Cl)cc1S(=O)(=O)N1CCN(C(=O)c2ccccc2F)CC1 | . | .
CCN(CC)CCNC(=O)CSc1nc2nc(C)c(Cc3ccccc3C)c(C)n2n1 | . | .
O=C1[C@H](Cc2ccccc2)NCCCC[C@@H](c2ccc(Cl)cc2)N1Cc1ccccc1 | 91.1 | .
COc1cccc(COC2CCCN(C(=O)c3cccs3)C2)c1 (configuration not stated) | . | .
Fc1ccc2c(c1)Sc1ccccc1N2 | 74 | .
CC(=O)c1cccc(Nc2nc(-c3c(C)nc4sccn34)cs2)c1 | . | .
O=C(c1ccc(Cl)cc1)N1CCCC2(CC(c3ccccc3)=CO2)C1 (configuration not stated) | 91 | .
COc1ccc(C2CC(c3cc(OC)c(OC)c(OC)c3)n3nnnc3N2)cc1 (configuration not stated) | . | .
COCCN(Cc1ccsc1)C(=O)Nc1cccs1 | . | .
COc1ccc(C2=CC(c3ccccc3)n3nc(CCCO)nc3N2)cc1 (configuration not stated) | . | .
FC(F)Oc1ccc(-c2cc3ccccn3c2)cc1 | . | .
CC(C)NCC(O)COc1ccc(C23CC4CC(CC(C4)C2)C3)cc1 (configuration not stated) | 100 | .
CCN(CC)Cc1oc(C(C)(C)C)cc1C(=O)O | . | .
O=C1N=c2ccccc2=C1c1sc(Nc2ccc(Br)cc2)nc1O | . | .
CCOc1ccccc1NC(=O)c1c(NC(=O)C(F)(F)F)sc2c1CCCCC2 | . | .
NC(=O)c1cccc(N=c2oc3ccccc3cc2-c2nc3ccccc3[nH]2)c1 | . | .
CCNc1nc(-c2ccccc2)cs1 | / | .
O=C(Nc1cc(Cl)cc(Cl)c1)c1cc(S(=O)(=O)NCCc2ccccc2)ccc1F | . | .
Cc1sc2c(c1C)C(=O)NC1(N2)C(=O)N(Cc2ccccc2F)c2ccccc21 (configuration not stated) | 53.0 | .
SMILES | mHTT CaM bind | Pf apPOL block
Cc1ccsc1C1C(C#N)=C(N)SC(N)=C1C#N | . | .
O=C(NC1CC1)C1CCN(C(=O)Nc2cccs2)CC1 | . | .
CCc1ccc(NC(=O)C2CCCN(c3nnc4ccccn34)C2)cc1 (configuration not stated) | 56 | .
O=C(O)c1cc(Br)cc2c1NC(c1ccc(F)cc1)C1CC=CC21 (configuration not stated) | 95.0 | .
COc1cc(O)c(C(CCN2CCN(c3ccccc3)CC2)c2cc(OC)c(OC)c(OC)c2)c(OC)c1 (configuration not stated) | 100 | .
COc1ccc(C(CCN2CCCC(C)C2)c2c(O)cc(OC)cc2OC)cc1 (configuration not stated) | . | .
CCOc1cc(/C=C(\C#N)c2nn(CCO)c(N)c2C#N)cc(I)c1OC | 52 | .
CCNC(=O)N1CCN(Cc2c(-c3ccc(F)cc3)nc3sc(C)cn23)CC1 | . | .
Cc1ccc(-c2cc(C(=O)N3CCN(c4ccccn4)CC3)c(C)[nH]2)cc1C | 97.8 | .
CC1(C(=O)NCc2ccccc2)CCC(=O)N1Cc1cccc(Br)c1 (configuration not stated) | . | .
CCC(NS(=O)(=O)c1cc(Cl)ccc1OC)C12CC3CC(CC(C3)C1)C2 (configuration not stated) | . | .
CN(C)N1C(=O)c2ccccc2C1=O | . | .
CC(=O)c1ccc(Cl)c(NS(=O)(=O)c2ccc(C(C)C)cc2)c1 | / | .
Cc1nn(-c2ccccc2)c2sc(C(=O)NC(C)C)cc12 | . | .
Cc1ccc(C(=O)Sc2nc(C)cc(C)n2)cc1 | 71 | .
COCCC1CCN(C(=O)CN(C)C(=O)Cc2c(C)noc2C)CC1 | . | .
CN1c2cc(F)ccc2C(=O)NC12CCN(C(=O)Nc1ccc3c(c1)OCO3)CC2 | . | .
CC1NC2(C(=O)N(C/C=C/c3ccccc3)c3ccccc32)C2C(=O)N(c3ccccc3)C(=O)C12 (configuration not stated) | . | .
Cc1cc2n(n1)CCC(=O)N2CCCC(=O)N1CCN(c2cc(Cl)ccc2C)CC1 | 83.9 | .
CCNC(=O)c1csc(COc2ccc(F)cc2F)n1 | . | .
O=C(CN1CCC2(CC1)N=C(c1cccc(Cl)c1)C(=O)N2)Nc1ccc2c(c1)OCO2 | 52.9 | .
